Records with an inconclusive call do not appear. Activity calls are given as the source filed them. Rule for the calls: active = hit-call score of the fitted dose curve at least 0.9, where 1 is the maximum; inconclusive = response in the unintended direction; inactive = score below 0.9.
These compounds were tested against human FK-506 Binding Protein (FKBP12), FKBP1A (gene 2280) (UniProt P62942) (assay: NVS_OR_hFKBP12: NovaScreen (NVS) Nuclear Receptor Binding Assay for human FK-506 Binding Protein (FKBP12)).
Protocol: NVS_OR_hFKBP12 is a biochemical, single-readout assay that uses extracted gene-proteins from E. coli in a cell-free assay. Measurements were taken 0.75 hour after chemical dosing in a 48-well plate.NVS_OR_hFKBP12 is one of one assay component(s) measured or calculated from the NVS_OR_hFKBP12 assay. It is designed to make measurements of radioligand binding, a form of binding reporter, as detected with scintillation counting signals by Filter-based radiodetection technology.Data from the assay component NVS_OR_hFKBP12 was analyzed into 1 assay endpoint. This assay endpoint, NVS_OR_hFKBP12, was analyzed in the positive analysis fitting direction relative to DMSO as the negative control and baseline of activity. Using a type of binding reporter, loss-of-signal activity can be used to understand changes in the binding as they relate to the gene FKBP1A. Furthermore, this assay endpoint can be referred to as a primary readout, because the performed assay has only produced 1 assay endpoint. To generalize the intended target to other relatable targets, this assay endpoint is annotated to the misc protein intended target family, where the subfamily is chaperone.
Binding assays used specific radioligands (tritiated, iodinated) with non-radioactive competitive displacement ligands in agonist or antagonist protocols (as indicated) and various reference compounds and inhibitors to titrate specific binding to receptors and transporters. Most enzyme assays (CYPs, kinases, phosphatases, proteases, HDACs) used recombinant protein and specific substrates (fluorescence mostly, some colorimetric and radioactive) and inhibitors, followed by a biochemical separation of substrate and product. All assays for the biochemical HTS were initially run in duplicate at a single concentration (10 uM for CYP450 assays and 25 uM for all others). Assay-chemical combinations meeting a pre-defined threshold (e.g., 30% inhibition and other criteria defined below) were then run in singleton concentration-response format with maximum concentration of 20 uM for CYPs and 50 uM for all others. Each assay was run with positive and negative controls, and concurrent controls on every plate. The follow-up (secondary) screen tested active chemical-pairs in concentration series, as well as a few additional assays not tested in the primary screen, some selected negative inactives, and several cases re-run in the concentration series for confirmatory purposes.

Sequence of human FK-506 Binding Protein (FKBP12), FKBP1A (gene 2280) (P62942 whole entry, looked up): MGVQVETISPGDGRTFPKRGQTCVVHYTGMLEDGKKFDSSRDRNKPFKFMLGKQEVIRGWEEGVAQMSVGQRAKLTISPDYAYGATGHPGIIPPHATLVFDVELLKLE

outcome, inactive:
Cc1ccc(O)cc1
COC(=O)c1ccccc1S(=O)(=O)NC(=O)Nc1nc(OC(F)F)cc(OC(F)F)n1
CCc1ccc(O)c(C(C)(C)C)c1
CCCCCCCCCCCC(=O)OC
c1ccc2ccccc2c1
